Several values for one entry are separate records, joined by “and”; a condition that tells them apart may be missing. Identical values can stand only once. Among all 5,500 compounds or so, about 2,000 (36%) were called active. Roughly 18% stayed inconclusive and do not appear here. Rule as the data show it: active = normalized growth mostly below about 0.91 (no sharp cut-off); inconclusive = no clear call, values can overlap the other calls; inactive = mostly above about 0.92. This is one part of the list.
Assay: chemical genetic growth profiling, strain panel (AID 1159580);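 also: tested at 20 µM; growth read once vehicle control cultures reached saturation at 30 °C; 1 = growth at the plate median or of vehicle wells; lower values mean less growth of the strain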
Settings: S. cerevisiae deletion strains, growth OD

Measured: normalized growth

CC(C)=CCC[C@](C)(O)C1CC=C(C)CC1 (stereo partly specified)
inactive: locus YAL021C, strain ccr4, stronger effect = lower value 0.958 | locus YAL026C, strain drs2, stronger effect = lower value 0.987 | locus YAL030W, strain snc1, stronger effect = lower value 0.994 | locus YBL061C, strain skt5, stronger effect = lower value 0.98 | locus YBR009C, strain hhf1, stronger effect = lower value 0.996 | locus YBR021W, strain FUR4, stronger effect = lower value 0.966 | locus YBR023C, strain chs3, stronger effect = lower value 0.981 | locus YBR171W, strain sec66, stronger effect = lower value 0.967 | locus YBR229C, strain ROT2, stronger effect = lower value 1.02 | locus YBR231C, strain swc5, stronger effect = lower value 1 | locus YBR279W, strain paf1, stronger effect = lower value 0.99 | locus YCL011C, strain gbp2, stronger effect = lower value 0.979 | locus YCL016C, strain dcc1, stronger effect = lower value 0.992 | locus YCL029C, strain bik1, stronger effect = lower value 1 | locus YCL061C, strain MRC1, stronger effect = lower value 0.982 | locus YCL069W, strain vba3, stronger effect = lower value 0.987 | locus YCR088W, strain abp1, stronger effect = lower value 0.986 | locus YDL005C, strain med2, stronger effect = lower value 0.971 | locus YDL035C, strain GPR1, stronger effect = lower value 0.984 | locus YDL040C, strain nat1, stronger effect = lower value 1 | locus YDL074C, strain BRE1, stronger effect = lower value 0.995 | locus YDL101C, strain DUN1, stronger effect = lower value 1.02 | locus YDL134C, strain PPH21, stronger effect = lower value 1.02 | locus YDL185W, strain tfp1, stronger effect = lower value 0.987 | locus YDL192W, strain arf1, stronger effect = lower value 0.969 | locus YDR001C, strain nth1, stronger effect = lower value 0.994 | locus YDR069C, strain doa4, stronger effect = lower value 0.995 | locus YDR101C, strain arx1, stronger effect = lower value 0.976 | locus YDR137W, strain rgp1, stronger effect = lower value 0.972 | locus YDR159W, strain sac3, stronger effect = lower value 1 | locus YDR162C, strain NBP2, stronger effect = lower value 1.04 | locus YDR195W, strain ref2 1 | locus YDR297W, strain sur2, stronger effect = lower value 1.01 | locus YDR318W, strain mcm21, stronger effect = lower value 1 | locus YDR334W, strain swr1, stronger effect = lower value 0.985 | locus YDR335W, strain msn5, stronger effect = lower value 0.984 | locus YDR388W, stronger effect = lower value 1 | locus YDR392W, strain spt3, stronger effect = lower value 0.906 | locus YDR502C, strain sam2, stronger effect = lower value 0.973 | locus YEL003W, strain gim4, stronger effect = lower value 0.983 | locus YEL037C, strain rad23, stronger effect = lower value 0.978 | locus YEL061C, strain CIN8 (second series), stronger effect = lower value 0.983 | locus YEL061C, strain CIN8, stronger effect = lower value 1.02 | locus YER015W, strain faa2, stronger effect = lower value 0.987 | locus YER016W, strain bim1, stronger effect = lower value 0.987 | locus YER110C, stronger effect = lower value 0.982 | locus YER111C, strain swi4, stronger effect = lower value 0.969 | locus YER155C, strain BEM2 (second series), stronger effect = lower value 0.985 | locus YER155C, strain BEM2, stronger effect = lower value 1.02 | locus YER167W, strain BCK2, stronger effect = lower value 1.01 | locus YFR010W, strain ubp6, stronger effect = lower value 0.976 | locus YGL078C, strain dbp3, stronger effect = lower value 0.97 | locus YGL086W, strain mad1, stronger effect = lower value 0.976 | locus YGL167C, strain pmr1, stronger effect = lower value 0.982 | locus YGL173C, strain kem1, stronger effect = lower value 0.981 | locus YGL227W, strain vid30, stronger effect = lower value 0.981 | locus YGL240W, strain doc1, stronger effect = lower value 0.994 | locus YGL248W, strain PDE1, stronger effect = lower value 1.02 | locus YGL253W, strain hxk2, stronger effect = lower value 0.959 | locus YGR135W, strain pre9, stronger effect = lower value 1.01 | locus YGR252W, strain gcn5, stronger effect = lower value 0.962 | locus YHR013C, strain ard1, stronger effect = lower value 0.997 | locus YHR027C, strain rpn1, stronger effect = lower value 0.999 | locus YHR030C, strain SLT2, stronger effect = lower value 1.02 and 1 | locus YHR079C, strain IRE1 (second series), stronger effect = lower value 0.98 | locus YHR079C, strain IRE1, stronger effect = lower value 0.988 | locus YHR094C, strain hxt1, stronger effect = lower value 0.985 | locus YHR129C, strain ARP1, stronger effect = lower value 1.02 | locus YHR142W, strain chs7, stronger effect = lower value 0.953 | locus YHR200W, strain rpn10, stronger effect = lower value 1 | locus YIL066C, strain RNR3, stronger effect = lower value 1.02 | locus YIL073C, strain SPO22, stronger effect = lower value 1.02 | locus YIL125W, strain kgd1, stronger effect = lower value 0.997 | locus YIR030C, strain dcg1, stronger effect = lower value 0.991 | locus YJL092W, strain hpr5, stronger effect = lower value 0.958 | locus YJL095W, strain BCK1 (second series), stronger effect = lower value 0.976 | locus YJL095W, strain BCK1, stronger effect = lower value 1.04 and 0.993 | locus YJL115W, strain asf1, stronger effect = lower value 0.988 | locus YJL129C, strain trk1, stronger effect = lower value 0.973 | locus YJL134W, strain LCB3, stronger effect = lower value 1.01 | locus YJL154C, strain vps35, stronger effect = lower value 0.995 | locus YJL164C, strain tpk1, stronger effect = lower value 1 | locus YJL166W, strain qcr8, stronger effect = lower value 0.989 | locus YJL168C, strain set2, stronger effect = lower value 0.987 | locus YJL187C, strain SWE1 (second series), stronger effect = lower value 1.03 | locus YJL187C, strain SWE1, stronger effect = lower value 0.987

Reference: PubChem BioAssay AID1159580 (chemical genetic matrix, 2015)
